From PubChem BioAssay come the findings set out here.

Assay [1] concerns Human papillomavirus type 1a protein E7 (residues 44-93). The assay is described as follows: small molecules binding HPV E7 44-93 – biochemical, small-molecule microarray, residues 44-93, 635 nm fluorescence, primary screen (AID 1108).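 Also: E7 fragment applied at 1 µg/mL in TBST for 1 h at 4 C; score combines spot fluorescence with its signal to noise ratio.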 Conditions: fluorescence 635 nm, higher = more signal.
Assay [2] is described as follows: hepatitis C replication reporter changes, two-sided – Huh7 cells, luciferase reporter, HCV replication inhibitor project, primary screen (AID 1109).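 Also: huh7 hepatoma cells harbouring a luciferase neomycin HCV replicon reporter; luciferase luminescence as measure of HCV replicon replication; test concentration not given here.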 Conditions: Huh7 HCV replicon luciferase reporter, 48 h; higher = more signal.
In assay [3] the target is Left-right determination factor 2 (Homo sapiens) (UniProt O00292). The assay is described as follows: small molecules binding LEFTY2 protein – biochemical, small-molecule microarray, 635 nm fluorescence scan, primary screen (AID 1110). Conditions: higher = more signal.
Assay [4] has as its target Calmodulin-1 (Homo sapiens) (UniProt P0DP23). In words: small molecules binding calmodulin-1 with EGTA – biochemical, small-molecule microarray, Cy5-labelled CALM1, profiling panel (AID 1111).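 Also: labelled calmodulin applied in Tris saline Tween buffer holding calcium plus EGTA and DTT.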 Conditions: Cy5-CALM1 binding fluorescence, higher = more signal.
Assay [5] shares this target. The assay is described as follows: small molecules binding Ca-loaded calmodulin-1 – biochemical, small-molecule microarray, Cy5-labelled CALM1, plus calcium, artefact control for SMM control-protein annotation, profiling panel (AID 1112).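 Also: score merges spot fluorescence with signal to noise from triplicate slides.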 As to conditions: Cy5-CALM1 binding fluorescence, higher = more signal.
Assay [6] in a line: probe aWnt5a binding to arrayed compounds – biochemical, biotinylated probe, 635/667 nm fluorescence, primary screen (AID 1113).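 Also: score merges 667 nm fluorescence intensity with signal-to-noise per printed feature.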 Conditions: small-molecule microarray, higher = more signal.
A short description of assay [7]: probe aShh binding to arrayed compounds – biochemical, biotinylated probe, 635/667 nm fluorescence, primary screen (AID 1114).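 Also: probe is biotin-labelled aShh protein from a stem cell growth factor screen; measures binding of labelled protein to compounds printed on the slide; score merges feature fluorescence at 667 nm with signal-to-noise.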 Conditions: small-molecule microarray, higher = more signal.
Assay [8] is described as follows: probe aNog binding to arrayed compounds – biochemical, biotinylated probe, 635/667 nm fluorescence, primary screen (AID 1115).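 Also: probe is biotinylated aNog protein used at 0.15 µg/mL for 1 h at 4 C; z-score combines 667 nm fluorescence of each spot with its signal to noise.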 As to conditions: small-molecule microarray, higher = more signal.
Assay [9] deals with Torsin-1A-interacting protein 1 (Homo sapiens) (UniProt Q5JTV8). In words: compound microarray binding of lysate hLAP1 – cell lysate, small-molecule microarray, COS7 lysate, 635/667 nm fluorescence, primary screen (AID 1116). As to conditions: 635 nm fluorescence, higher = more signal.
Assay [10] deals with Alpha-bungarotoxin (Bungarus multicinctus) (UniProt P60615). The assay is described as follows: compounds binding labelled alpha-BTX control protein – biochemical, small-molecule microarray, Alexa647 label, 635/667 nm fluorescence, artefact control for SMM control protein annotation, profiling panel (AID 1117). As to conditions: alpha-BTX-A647 binding fluorescence, higher = more signal.
Chain of Alpha-bungarotoxin (Bungarus multicinctus) (P60615 whole entry, looked up): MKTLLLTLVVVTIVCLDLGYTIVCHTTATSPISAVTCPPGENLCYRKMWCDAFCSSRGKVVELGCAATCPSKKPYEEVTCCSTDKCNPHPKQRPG

Chain of Torsin-1A-interacting protein 1 (Homo sapiens) (Q5JTV8 whole entry, looked up): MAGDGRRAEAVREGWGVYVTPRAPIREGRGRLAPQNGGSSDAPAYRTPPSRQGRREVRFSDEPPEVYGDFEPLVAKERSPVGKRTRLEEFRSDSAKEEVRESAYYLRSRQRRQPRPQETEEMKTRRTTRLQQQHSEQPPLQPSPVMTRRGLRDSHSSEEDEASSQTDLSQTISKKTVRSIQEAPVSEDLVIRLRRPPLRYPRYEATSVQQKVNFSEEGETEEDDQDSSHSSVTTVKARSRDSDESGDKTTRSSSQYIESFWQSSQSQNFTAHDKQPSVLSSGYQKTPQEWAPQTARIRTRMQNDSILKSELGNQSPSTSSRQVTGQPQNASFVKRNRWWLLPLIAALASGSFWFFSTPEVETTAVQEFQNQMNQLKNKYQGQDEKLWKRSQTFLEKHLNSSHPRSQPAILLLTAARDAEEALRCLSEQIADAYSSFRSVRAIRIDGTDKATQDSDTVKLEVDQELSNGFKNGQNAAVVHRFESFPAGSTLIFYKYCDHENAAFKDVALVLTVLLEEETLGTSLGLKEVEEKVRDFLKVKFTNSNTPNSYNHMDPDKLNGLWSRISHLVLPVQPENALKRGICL
Chain of Left-right determination factor 2 (Homo sapiens) (O00292 whole entry, looked up): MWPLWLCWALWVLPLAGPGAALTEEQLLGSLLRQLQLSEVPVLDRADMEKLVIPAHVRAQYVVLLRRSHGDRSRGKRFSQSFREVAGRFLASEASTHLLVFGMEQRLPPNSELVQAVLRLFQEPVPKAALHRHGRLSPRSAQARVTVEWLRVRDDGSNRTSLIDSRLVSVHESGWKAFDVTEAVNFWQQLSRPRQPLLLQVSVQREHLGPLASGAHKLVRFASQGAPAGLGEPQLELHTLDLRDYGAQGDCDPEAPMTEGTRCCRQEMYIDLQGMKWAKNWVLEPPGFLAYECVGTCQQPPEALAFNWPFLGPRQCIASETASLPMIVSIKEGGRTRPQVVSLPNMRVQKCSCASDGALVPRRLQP

Turning to `COC(=O)[C@@H]1CC[C@H](C)[C@@H](c2ccc(Br)cc2)N1C(=O)C(F)(F)F`, the composite z-score in assay [1] was -1.1; in assay [3], 0.179; in assay [4], -0.257; in assay [5], 0.137; in assay [6], -0.226; in [7], -0.476. The composite z-score in [8] was -0.127; in [9] it was -0.287; in assay [10], 0.263. For the same compound, the z-score in [2] was -0.317.

Turning to `O=C1C[C@@H](O)[C@@H](O)[C@@H]2[C@@H]3C(=O)N(C4CCCCC4)C(=O)[C@@H]3CC[C@@H]12`, the composite z-score was 0.242 in [1]; 0.697 in assay [3]; -0.0958 in [4]; -0.397 in assay [5]; -0.177 in assay [6]; 0.0898 in assay [7]. The composite z-score in assay [8] was -0.104; in assay [9] it was 0.462; in assay [10] it was 0.882. The compound also had a z-score in [2] of -0.331.

Regarding `COCCNC(=O)OCC1CCCC2(CC(OC(=O)NCc3cccc4ccccc34)CC(CCC(=O)N[C@@H](C)C(=O)OC)O2)O1` (stereo not given in full), the composite z-score is 1.35 in assay [1]; 0.781 in assay [3]; 0.171 in assay [4]; -0.62 in [5]; -0.144 in [6]; -0.0006 in [7]. Further, the composite z-score is -0.256 in assay [8], 0.002 in assay [9] and 0.801 in assay [10]. This compound had a z-score in assay [2] of -0.942.

As for `COc1cccc([C@H](O)Cn2cc(-c3ccc(CON=C(C)C)cc3)nn2)c1`, the composite z-score in assay [1] was -1.42; in assay [3], 0.323; in assay [4], -0.851; in assay [5] it was -0.679; in assay [6] it was 0.123; in assay [7] it was -0.229. For the same compound, the composite z-score in assay [8] was -0.172; in assay [9] it was 0.56; in assay [10], -0.713. In assay [2], this compound came in with a z-score of -0.657.

With `C[C@@H](c1ccccc1)N1C(=O)[C@H]2[C@H]3[C@H](O)[C@H](O)CC(=NNC(=O)OCc4ccccc4)[C@@H]3CC[C@H]2C1=O`, the composite z-score in assay [1] is -0.347; in assay [3], 1.17; in [4] it was -1.16; in assay [5], -1.94; in assay [6], -0.158; in assay [7] it was 0.0062. Besides, the composite z-score is -0.545 in assay [8], -0.043 in assay [9] and -0.716 in assay [10]. Also, the z-score in assay [2] was -1.01.

On to `COC(=O)CC=C[C@@H](C)[C@@H](C=NOC[C@@H](O)[C@H]1O[C@@H]2OC(C)(C)O[C@@H]2[C@H]1O)OC`, for which the composite z-score in [1] is 0.416; in assay [3], 0.638; in assay [4] it was -0.139; in assay [5] it was -0.565; in [6], -0.012; in assay [7] it was -0.0035. In addition, the composite z-score is -0.234 in [8], 0.422 in assay [9] and 0.265 in assay [10]. The same compound returned a z-score in assay [2] of -0.594.

For the compound `COc1ccc(O[C@H]2C=C[C@@H](c3ccccc3)O[C@@H]2COC(=O)CCC(C)=NOC[C@@H](O)COCc2ccco2)cc1`, the composite z-score in assay [1] is -0.82; in [3], -4.63; in assay [4], -2.11; in assay [5], -2.04; in [6], -0.449; in [7], -0.267. For the same compound, the composite z-score in assay [8] is -0.715; in [9], -2.94; in assay [10], -1.65. In assay [2], this compound had a z-score of -0.681.

As to `C=CC[C@@H]1C=C[C@H](ON=C2C[C@@H](O)[C@@H](O)[C@@H]3[C@@H]4C(=O)N(CC)C(=O)[C@@H]4CC[C@@H]23)[C@@H](CO)O1`, the composite z-score is -0.573 in assay [1]; 0.13 in [3]; -0.758 in [4]; -0.777 in [5]; -0.131 in assay [6]; 0.116 in assay [7]. Also, the composite z-score in assay [8] is 0.0541; in assay [9] it was -0.164; in [10], -1.03. In [2], this compound had a z-score of 0.0355.

Turning to `CC(C)CON=C1C[C@@H](O)[C@@H](O)[C@@H]2[C@@H]3C(=O)N(Cc4ccc5c(c4)OCO5)C(=O)[C@@H]3CC[C@@H]12`, the composite z-score in assay [1] was 0.44; in assay [3], -0.119; in assay [4], 0.349; in [5] it was -0.311; in assay [6] it was -0.0279; in assay [7] it was -0.0769. Moreover, the composite z-score in [8] is -0.103; in assay [9], 0.086; in assay [10] it was 0.748. Moreover, the z-score in assay [2] worked out at 0.081.

As for `O=C1[C@H]2[C@H]3[C@H](O)[C@H](O)CC(=NO[C@@H]4O[C@H](CO)[C@@H](O)[C@H](O)[C@H]4O)[C@@H]3CC[C@H]2C(=O)N1c1cccc(Oc2ccccc2)c1`, the composite z-score in [1] was 0.418; in assay [3], 0.982; in assay [4] it was 0.209; in assay [5] it was 0.0635; in assay [6] it was -0.0506; in assay [7] it was -0.0362. Besides, the composite z-score was -0.0675 in [8], 0.593 in [9] and -0.447 in [10]. For the same compound, in assay [2], the z-score is -0.174.

With `COC(=O)CC=C[C@@H](C)[C@@H](C=NOC(C)CN1CCCc2nc(C)c(C)cc21)NS(=O)(=O)c1ccc(C)cc1` (stereo not given in full), the composite z-score in [1] is 1.09; in [3] it was 0.817; in assay [4], -0.481; in assay [5], -0.56; in assay [6], -0.0758; in assay [7] it was 0.213. Moreover, the results for the composite z-score in assay [8], in [9] and in [10] were -0.0172, 0.232 and -0.0193, respectively. The compound further displayed a z-score in [2] of -1.05.

As to `CO[C@@H]1COC(=O)[C@@H]2CCCN2C(=O)[C@@H](C)COC(=O)CCC[C@H]1C`, the composite z-score in [1] is 0.212; in assay [3] it was 0.83; in [4], -0.0691; in [5] it was -0.911; in [6], -0.175; in [7] it was -0.0553. In addition, the composite z-score was -0.346 in [8], 0.883 in assay [9] and 0.482 in assay [10]. The same compound showed a z-score in assay [2] of -0.016.

As for `C=CC[C@@H]1C=C[C@H](ON=CC[C@@H]2C=C[C@H](OC(C)=O)[C@@H](COC(C)=O)O2)[C@@H](CO)O1`, the composite z-score in assay [1] is 1.25; in assay [3], 0.514; in assay [4] it was 0.501; in [5], -0.0909; in [6] it was 0.423; in assay [7], 0.113. For the same compound, the composite z-score in assay [8] was -0.467; in assay [9] it was 0.223; in assay [10] it was 1.86. In addition, the z-score in assay [2] is 0.563.

For the compound `CC(=O)OC[C@H]1O[C@@H](ON=C(C)CCC(=O)OC[C@H]2O[C@H](C#Cc3ccccc3)C=C[C@@H]2Oc2ccc(C)cc2)[C@H](OC(C)=O)[C@@H](OC(C)=O)[C@@H]1OC(C)=O`, the composite z-score in [1] is 1.18; in assay [3], 0.713; in assay [4], 0.49; in assay [5], -0.304; in assay [6] it was -0.0735; in assay [7], -0.0769. Moreover, the figures for the composite z-score in [8], in assay [9] and in assay [10] were -0.156, 0.415 and -0.0285, respectively. The z-score in assay [2] was -1.2.

Regarding `CCOC(=O)CCN1C(=O)[C@H]2[C@@H]3C(=CC[C@H]2C1=O)C(=O)[C@H]1O[C@H]1[C@H]3O`, the composite z-score is -0.636 in [1]; -0.72 in [3]; -0.719 in assay [4]; -0.481 in assay [5]; -0.222 in assay [6]; -0.221 in [7]. For the same compound, the composite z-score in assay [8] is -0.358; in assay [9], 0.447; in [10] it was -0.473. Further, in assay [2], the z-score is -4.75.

Consider `CO[C@@H]1COC(=O)CC=C[C@H](C)[C@H](OC)COC(=O)[C@@H]2CCCN2C(=O)CC=C[C@H]1C`, for which the composite z-score in assay [1] is -0.496; in assay [3], 1.31; in [4] it was -0.86; in assay [5], -1.38; in [6], -0.113; in assay [7] it was 0.0328. For the same compound, the composite z-score is -0.195 in assay [8], -0.041 in [9] and -0.324 in [10]. The compound also registered a z-score in [2] of -0.733.
